Assay results reported in PubChem BioAssay (NCATS).
Records with an inconclusive call do not appear. Active and inactive are the calls of the source. Unless noted, calls come from the whole dose curve; as a rule, active = well fitted curve in the direction sought with a large enough effect; inconclusive = small, poorly fitted or top-dose-only effect, or another doubt; inactive = no such curve, though single readings can be large; an effect the other way counts as inactive or inconclusive. Where a SMILES comes first, the peptide text is derived from it. Bridges are numbered along the chain shown (N, C = ends). [ ]: non-standard residue; d: D form. The star is where a group is joined. X1 = CC[C@@H](C)[C@@H](N)C1=N[C@H](C(=O)*)CS1; d(aIle) = CC[C@H](C)[C@@H](N)C(=O)O; dOrn = NCCC[C@@H](N)C(=O)O

Key:
MKL-2 = experiment: qHTS assay to identify novel small-molecules to repurpose for Merkel cell carcinoma treatment (AID 1296009); details: MCC and control cell lines, CellTiter-Glo viability, 72 h; series mostly up to 46 µM; note: nearly all actives have a fitted effect of over 60% in size
Procedure, shortened: (§1)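 Cell viability measured by CellTiter-Glo following 72 hr compound treatment at 37 degree celsius, with NPC and MIPE libraries tested in 8- and 11-point concentration series.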

UISO = experiment: as above; details: MCC and control cell lines, CellTiter-Glo viability, 72 h; series mostly up to 46 µM
Procedure, shortened: as §1

WaGa = experiment: as above; details: MCC and control cell lines, CellTiter-Glo viability, 72 h; series mostly up to 46 µM
Procedure, shortened: as §1

C33A = experiment: Primary qHTS to identify gynecologic anti-cancer compounds using libraries of approved drugs and bioactive compounds (AID 1345084); details: Gynecologic cancer cell panel viability, ATPlite luminescence, 48 h; series mostly up to 57.5 µM; note: nearly all actives have a fitted effect of over 55% in size; note: potency is the fitted concentration of half-maximal effect
Procedure, shortened: (§2)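 Cell viability after 48 h drug treatment, ATPlite luminescence readout; five doses.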

CASKI = experiment: as above; details: Gynecologic cancer cell panel viability, ATPlite luminescence, 48 h; series mostly up to 57.5 µM
Procedure, shortened: as §2

Es-2 = experiment: as above; details: Gynecologic cancer cell panel viability, ATPlite luminescence, 48 h; series mostly up to 57.5 µM
Procedure, shortened: as §2

Hek293T = experiment: as above; details: Gynecologic cancer cell panel viability, ATPlite luminescence, 48 h, control line for the selectivity index; series mostly up to 57.5 µM
Procedure, shortened: as §2

JEG-3 = experiment: as above; details: Gynecologic cancer cell panel viability, ATPlite luminescence, 48 h; series mostly up to 57.5 µM
Procedure, shortened: as §2

SKOV3 = experiment: as above; details: Gynecologic cancer cell panel viability, ATPlite luminescence, 48 h; series mostly up to 57.5 µM
Procedure, shortened: as §2

Tov-21-G = experiment: as above; details: Gynecologic cancer cell panel viability, ATPlite luminescence, 48 h; series mostly up to 57.5 µM
Procedure, shortened: as §2

Tov112D = experiment: as above; details: Gynecologic cancer cell panel viability, ATPlite luminescence, 48 h; series mostly up to 57.5 µM
Procedure, shortened: as §2

[1] = Drug repurposing screens with cells derived from glioblastoma tumor samples (AID 1345199); details: GBM patient neurospheres viability, ATP luminescence, 48 h; note: nearly all actives have a fitted effect of over 40% in size; note: potency is the fitted concentration of half-maximal effect; for activity, negative = cell killing: % is set by controls: 0 for no effect and ±100 for the full control effect
Procedure, shortened: (§3)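 Primary testing used CD133+ neurospheres from four GBM patients, seven concentrations, 48 h exposure and ATP-based viability; confirmation added three slower-growing patient lines.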

HeLa = experiment: Primary qHTS to identify gynecologic anti-cancer compounds using libraries of approved drugs and bioactive compounds (AID 1345084); details: Gynecologic cancer cell panel viability, ATPlite luminescence, 48 h; series mostly up to 57.5 µM; note: nearly all actives have a fitted effect of over 55% in size; note: potency is the fitted concentration of half-maximal effect
Procedure, shortened: as §2

OV90 = experiment: as above; details: Gynecologic cancer cell panel viability, ATPlite luminescence, 48 h; series mostly up to 57.5 µM
Procedure, shortened: as §2

PA-1 = experiment: as above; details: Gynecologic cancer cell panel viability, ATPlite luminescence, 48 h; series mostly up to 57.5 µM
Procedure, shortened: as §2

astro = experiment: Drug repurposing screens with cells derived from glioblastoma tumor samples (AID 1345199); details: viability, ATP luminescence, 48 h; series mostly up to 45.9 µM; note: nearly all actives have a fitted effect of over 40% in size; note: potency is the fitted concentration of half-maximal effect; for activity, negative = cell killing: % is set by controls: 0 for no effect and ±100 for the full control effect
Procedure, shortened: as §3

[2] = molecular target: Nuclear receptor subfamily 1 group I member 2 (Rattus norvegicus) (UniProt Q9R1A7); experiment: qHTS assay for small molecule activators of the rat pregnane X receptor (rPXR) signaling pathway (AID 651751; call rule not given here; note: 0% is about no effect); details: rPXR reporter cells, luciferase (One-Glo), 24 h
[3] = qHTS assay for small molecule activators of the human pregnane X receptor (PXR) signaling pathway (AID 720659; call rule not given here; note: 0% is about no effect)
NIH3T3 = experiment: qHTS assay to identify novel small-molecules to repurpose for Merkel cell carcinoma treatment (AID 1296009); details: MCC and control cell lines, CellTiter-Glo viability, 72 h; at 44.8 µM (top of the series); note: nearly all actives have a fitted effect of over 60% in size
Procedure, shortened: as §1

[4] = at 45.9 µM (top of the series), tumour line B
[5] = at 45.9 µM (top of the series), tumour line D
[6] = at 46.1 µM (top of the series), tumour line C
[7] = at 20 µM (top of the series), tumour line C
[8] = at 46 µM (top of the series), tumour line A

Sequence of Nuclear receptor subfamily 1 group I member 2 (Rattus norvegicus) (Q9R1A7 whole entry, looked up): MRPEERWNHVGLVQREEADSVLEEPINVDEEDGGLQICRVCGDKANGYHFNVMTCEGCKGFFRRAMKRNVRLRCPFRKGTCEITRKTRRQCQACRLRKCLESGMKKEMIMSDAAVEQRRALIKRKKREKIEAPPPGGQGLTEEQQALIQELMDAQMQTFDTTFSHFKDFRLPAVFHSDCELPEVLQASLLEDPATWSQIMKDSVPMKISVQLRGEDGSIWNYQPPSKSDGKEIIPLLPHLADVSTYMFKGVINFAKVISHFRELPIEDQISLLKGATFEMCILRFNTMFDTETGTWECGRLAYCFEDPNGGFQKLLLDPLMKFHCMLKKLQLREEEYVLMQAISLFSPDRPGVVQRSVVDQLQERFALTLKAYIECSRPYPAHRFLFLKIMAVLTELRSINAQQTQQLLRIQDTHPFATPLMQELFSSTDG

Nc1ccc(N=Nc2ccccc2)c(N)n1
inactive: outcome (MKL-2) | outcome (UISO) | outcome (WaGa) | Potency (C33A) | Potency (CASKI) | Potency (Es-2) | Potency (Hek293T) | Potency (JEG-3) | outcome (SKOV3) | Potency (Tov-21-G) | outcome (Tov112D)

Cc1c(Cl)cccc1Nc1ncccc1C(=O)O
inactive: activity, negative = cell killing [1, 4] -16.8% | activity, negative = cell killing [1, 5] -17%

Nc1nc(NC2CC2)c2ncn([C@@H]3C=C[C@@H](CO)C3)c2n1
inactive: activity, negative = cell killing [1, 6] -22.1%
active: Potency ([1]; tumour line A) 35.5 µM

C=C1[C@H](CO)[C@@H](O)C[C@@H]1n1cnc2c(=O)[nH]c(N)nc21
inactive: Potency (C33A) | Potency (CASKI) | Potency (Es-2) | Potency (HeLa) | Potency (Hek293T) | Potency (JEG-3) | Potency (OV90) | Potency (PA-1) | outcome (SKOV3) | Potency (Tov-21-G) | outcome (Tov112D) | activity, negative = cell killing [1, 4] -13.2% | activity, negative = cell killing [1, 6] -24% | Potency (astro)

CC[C@@H](C)[C@@H](N)C1=N[C@H](C(=O)N[C@@H](CC(C)C)C(=O)N[C@@H](CCC(=O)O)C(=O)N[C@@H](C(=O)N[C@@H]2CCCCNC(=O)[C@@H](CC(N)=O)NC(=O)[C@@H](CC(=O)O)NC(=O)[C@@H](Cc3cnc[nH]3)NC(=O)[C@@H](Cc3ccccc3)NC(=O)[C@@H]([C@H](C)CC)NC(=O)[C@@H](CCCN)NC2=O)[C@@H](C)CC)CS1 (X1-LE[d(aIle)][dK][dOrn][dI][dF][dH][dD][dN]; lactam 4-C)
inactive: activity, negative = cell killing [1, 7] 4.06% | activity, negative = cell killing ([1]; at 21.2 µM (top of the series), tumour line B) -2.34% | activity, negative = cell killing ([1]; at 21.2 µM (top of the series), tumour line D) -0.888% | activity, negative = cell killing ([1]; at 21.3 µM (top of the series), tumour line A) -20.3% | activity, negative = cell killing [1, 4] -12.2% | activity, negative = cell killing [1, 5] -10.9% | activity, negative = cell killing [1, 8] -25% | activity, negative = cell killing [1, 6] 23.1% | Potency (astro)

Cc1c(N)nc([C@H](CC(N)=O)NC[C@H](N)C(N)=O)nc1C(=O)N[C@H](C(=O)N[C@H](C)[C@@H](O)[C@H](C)C(=O)N[C@H](C(=O)NCCc1nc(-c2nc(C(=O)NCCCCN=C(N)N)cs2)cs1)[C@@H](C)O)[C@@H](O[C@@H]1O[C@@H](CO)[C@@H](O)[C@H](O)[C@@H]1O[C@H]1O[C@H](CO)[C@@H](O)[C@H](OC(N)=O)[C@@H]1O)c1cnc[nH]1
inactive: activity, negative = cell killing [1, 4] -16.7% | activity, negative = cell killing [1, 6] -15.4%

COc1ccc2c(c1)N(C[C@H](C)CN(C)C)c1ccccc1S2
active: Potency ([1]; tumour line A) 4.47 µM | Potency ([1]; tumour line D) 12.6 µM
inactive: activity, negative = cell killing [1, 7] 13%

CC(C)(C)c1ccc2c(S(=O)(=O)O)c(C(C)(C)C)ccc2c1
inactive: activity, negative = cell killing [1, 4] 0.454% | activity, negative = cell killing [1, 5] 6.66% | activity, negative = cell killing [1, 8] -27.1% | activity, negative = cell killing [1, 6] -16.6% | activity, negative = cell killing ([1]; at 91.6 µM (top of the series), tumour line B) -24.2% | activity, negative = cell killing ([1]; at 91.6 µM (top of the series), tumour line D) -20.7% | activity, negative = cell killing ([1]; at 99.2 µM (top of the series), tumour line C) -7.16% | Potency (astro)

COc1ccc2nc(NC(=O)Nc3ccccc3)sc2c1
inactive: outcome (MKL-2) | outcome (UISO)
active: Potency (CASKI) 12.6 µM | Potency (Es-2) 8.91 µM | Potency (Hek293T) 14.1 µM | Potency (JEG-3) 20 µM | Potency (OV90) 22.4 µM | Potency (PA-1) 25.1 µM | Potency (astro) 7.94 µM

N[C@@H](Cc1cc(I)c(Oc2ccc(O)c(I)c2)c(I)c1)C(=O)O
active: Potency ([1]; tumour line A) 11.2 µM
inactive: Potency (C33A) | Potency (CASKI) | Potency (Es-2) | Potency (HeLa) | Potency (Hek293T) | Potency (JEG-3) | Potency (OV90) | Potency (PA-1) | outcome (SKOV3) | Potency (Tov-21-G) | outcome (Tov112D) | activity, negative = cell killing [1, 4] 0.914% | activity, negative = cell killing [1, 6] -18.1% | Potency (astro) | max response [2] -4.55% | outcome [3]

O=C1c2ccccc2C(=O)c2c1ccc(O)c2O
inactive: outcome (MKL-2) | outcome (UISO) | Potency (C33A) | Potency (CASKI) | Potency (Es-2) | Potency (HeLa) | Potency (Hek293T) | Potency (JEG-3) | Potency (OV90) | Potency (PA-1) | Potency (Tov-21-G) | outcome (Tov112D) | activity, negative = cell killing [1, 4] -22.8% | activity, negative = cell killing [1, 6] -2.45% | Potency (astro)

CC(C)(C)c1ccc(CN2CCN(C(c3ccccc3)c3ccc(Cl)cc3)CC2)cc1 (stereo not drawn)
inactive: outcome (NIH3T3) | Potency (C33A) | Potency (CASKI) | Potency (Es-2) | Potency (HeLa) | Potency (Hek293T) | Potency (JEG-3) | Potency (OV90) | Potency (PA-1) | outcome (SKOV3) | Potency (Tov-21-G) | outcome (Tov112D)
active: Potency (astro) 35.5 µM

CC1=C(/C=C/C(C)=C/C=C/C(C)=C/C(=O)Oc2c(C)c(C)c3c(c2C)CC[C@@](C)(CCC[C@H](C)CCC[C@H](C)CCCC(C)C)O3)C(C)(C)CCC1
inactive: activity, negative = cell killing [1, 4] -7.62% | activity, negative = cell killing [1, 5] -2.61%
active: Potency ([1]; tumour line A) 25.1 µM

CC1CC(OC(=O)C(O)c2ccccc2)CC(C)(C)C1 (stereo not drawn)
inactive: Potency (C33A) | Potency (CASKI) | Potency (Es-2) | Potency (HeLa) | Potency (Hek293T) | Potency (JEG-3) | Potency (OV90) | Potency (PA-1) | outcome (SKOV3) | Potency (Tov-21-G) | outcome (Tov112D) | activity, negative = cell killing [1, 4] -16.2% | activity, negative = cell killing [1, 5] 6.83% | activity, negative = cell killing [1, 6] -12.1% | Potency (astro)
